Measured values reported in PubChem BioAssay AID651958 (The Scripps Research Institute Molecular Screening Center, 2012).
The campaign covered roughly 370,000 compounds. About 2,000 (0.54%) were called active. What follows is part of a selection rich in actives, with near analogues and random picks from the rest. A number with no mark means an inactive call. No stated cut-off is given here; in the data, active means inhibition above about 30%; inactive means the rest.

Tested on: Crimean-Congo hemorrhagic fever virus L polyprotein viral ovarian tumor (vOTU) protease domain
Assay: CCHFV vOTU protease inhibitors, primary screen, biochemical, Pep-AMC substrate, fluorescence (AID 651958); further: 0% = vehicle wells with enzyme and 100% = no enzyme wells
Details: at 11.5 µM, hits give high values

Compound	inhibition
Cc1ccc2[nH]c(=O)c(CC=C(Cl)Cl)c(C)c2c1	3.16%
CCOc1cc(NC(=O)c2ccccc2C(=O)O)c(OCC)cc1NC(=O)c1ccccc1F	35.5% (active)
CSCCC(NC(=O)COc1ccccc1)C(=O)N1CCN(c2cccc(C(F)(F)F)c2)CC1 (centres undefined)	13.9%
O=C(O)c1ccc(NS(=O)(=O)c2ccc3c(c2)C(=O)c2cc(S(=O)(=O)Nc4ccc(C(=O)O)cc4)ccc2-3)cc1	14.6%
O=C(O)Cc1csc(NC(=O)CSc2nnnn2-c2ccc(O)cc2)n1	-4.88%
CCNC(=S)N1CCN(c2ncccn2)CC1	43.8% (active)
CCCCNC(=O)C[C@@H]1C[C@@]2(C(=O)OC)CC(C)(C)CC=C2N(Cc2ccco2)C1=O	4.7%
CCCCC(O)(CCCC)C(=O)NN(C(=O)CCl)c1ccccc1	8.68%
Cc1ccc(NC(=O)CN(C)Cc2ccc(F)cc2)c([N+](=O)[O-])c1	-3.76%
CC1(C)CN(CCc2ccccc2)C(=O)[C@H]1CC(=O)Nc1ccc(Br)cc1	21.8%
CC(=O)N=c1ncn(CC(COC(C)=O)OC(C)=O)c2nc[nH]c12 (centres undefined)	6.99%
OCc1nc(CO)n(Cc2ccccc2)n1	-7.04%
O=C(Nc1cccc(S(=O)(=O)N2CCCC2)c1)c1cncc(Br)c1	6.4%
CC(C)c1ccc(NC(=O)COC(=O)c2ccc(CN3CCCC3=O)cc2)cc1	3.69%
COc1ccc(C(N)c2csc(NC(=O)Nc3cccc(C(F)(F)F)c3)n2)cc1 (centres undefined)	36.4% (active)
CC1(Cc2cccc(C#N)c2)C(=O)Nc2ccc(-c3cccc(C(F)(F)F)c3)cc21 (centres undefined)	21.6%
Cc1ccn2c(c1)nc(=O)c1cc(S(=O)(=O)N3CCC(C)CC3)ccc12	-11.7%
Oc1c(Cl)cc(Cl)c(Cl)c1Cc1c(O)c(Cl)cc(Cl)c1Cl	39% (active)
CC(=O)Nc1ccc(NC(=O)CSc2nnnn2C2CCCCC2)cc1	-5.32%
Cc1oc2c(c1C(=O)N1CCOCC1)C(=O)c1ccccc1C2=O	70.8% (active)
CC(C)CC1(C)NC(=O)N(CC(=O)Nc2ccc3c(c2)OCCO3)C1=O (centres undefined)	-6.35%

Compound	inhibition
COc1cccc(NC(=O)C2C(c3ccccc3)C2(Cl)Cl)c1 (centres undefined)	-4.86%
Cc1ccc(CN2CCCCC(NC(=O)C3CCCCC3)C2=O)cc1 (centres undefined)	6.33%
CCCCC[C@@H]1C=C(C(=O)O)[C@H](c2ccc(C#N)cc2)N1S(=O)(=O)c1ccc(C)cc1	16.8%
CN1CCc2c(sc3c2c(NCc2ccco2)nc2nnnn23)C1	-25.3%
CC(=O)Nc1ccc(NC(=O)CSc2nnnn2-c2ccccc2F)cc1	2.7%
CCCCN(CC(=O)Nc1cccc(S(=O)(=O)N2CCCC2)c1)Cc1nc2ccccc2c(=O)[nH]1	3.14%
O=C(COc1coc(CN2CCN(c3ccccc3)CC2)cc1=O)N1CCc2ccccc21	-8.86%
O=C(NCCc1ccc(Cl)cc1Cl)c1cc([N+](=O)[O-])c[nH]c1=O	30.7% (active)
COc1ccc(CN2C(CC(=O)Nc3cccnc3)c3ccc(C(F)(F)F)cc3S2(=O)=O)cc1 (centres undefined)	1.05%
CC(C(=O)Nc1ccc(Cl)cc1Cl)N1CC=C(c2ccccc2)CC1 (centres undefined)	-3.9%
COc1ccccc1CNS(=O)(=O)c1cc2c3c(c1)CCC(=O)N3CCC2	31.9% (active)
COc1ccc(NC(=O)NN2CCN(C)CC2)c(OC)c1	4.34%
CC(NC(=O)CN1CCN(Cc2ccc(Cl)cc2)C1=O)c1ccc2c(c1)OCCO2 (centres undefined)	11.5%
CCc1cccc(C)c1N(C(=O)Cn1c(CO)nc2ccccc21)C(C)COC (centres undefined)	6.13%
O=C1Cc2ccccc2Sc2ccc(Cl)cc21	7.8%
O=C(NC1CCCCC1)N1CCc2[nH]c3ccccc3c2C1	58.5% (active)
O=C(COC(=O)c1ccc([N+](=O)[O-])o1)NC12CC3CC(CC(C3)C1)C2	13.9%
CCOC(=O)N1CCC(C(N)=O)CC1	8.61%
CCOC(=O)N1CCC(c2cc(=O)n(-c3ccccc3)[nH]2)CC1	71.1% (active)
CC(C)(C)n1nnnc1C(c1ccccc1F)N1CCN(C(=O)c2ccco2)CC1 (centres undefined)	9.18%
CCCCCC(=O)N1C[C@H](O)[C@@H](n2cc(COC(=O)c3ccccc3)nn2)C[C@@H]1c1ccc(C)cc1	30.5% (active)

Compound	inhibition
COc1ccc2c(c1)[C@H]1[C@H](CO2)[C@H](c2ccccc2)[C@]2(C)C(=O)Nc3cc(F)c(F)cc3C(=O)N12	0.66%
CCN(CC(=O)Nc1c(F)cccc1F)C(=O)c1cnc(C)cn1	32.8% (active)
O=C(NCCc1c[nH]c2ccc(Cl)cc12)c1ccc([N+](=O)[O-])cc1	-0.42%
CCN(C[C@H]1N[C@@](CC)(C(=O)OC)[C@H]2C(=O)N(Cc3ccccc3)C(=O)[C@@H]12)S(=O)(=O)c1ccccc1	6.5%
Cc1noc(C)c1C(=O)OCC(=O)N1CCN(S(=O)(=O)c2ccc3ccccc3c2)CC1	4.27%
CCCc1ccc(-c2c(C)sc(NC(=O)c3ccnn3C)c2C#N)cc1	13%
COc1c(F)c(F)c(-c2csc(N)n2)c(F)c1F	-1.03%
O=C(Oc1ccccc1C(=S)N1CCCCC1)c1cc([N+](=O)[O-])cc([N+](=O)[O-])c1	-1.38%
COC(=O)C[C@H]1C[C@@H]2c3cc(NC(=O)Nc4ccccc4)ccc3O[C@@H]2[C@@H](CO)O1	-2.2%
COC(=O)[C@@]12C[C@@H](CC(=O)NCc3cccc(C(F)(F)F)c3)C(=O)N(Cc3ccco3)C1=CCC(C)(C)C2	34.5% (active)
O=C(NC1CC1)C1=C[C@H](c2coc3ccccc3c2=O)C[C@H](OCCCCO)O1	-2.05%
CCN(CC)C(=O)C1=C(C)N(Cc2ccc(C(C)(C)C)cc2)C(=O)C(CC(=O)NCc2cccc3ccccc23)C1 (centres undefined)	31.8% (active)
Cc1nc(N)nc(SCc2ccc([N+](=O)[O-])cc2)c1N	-13.9%
CCCCCCCCNS(=O)(=O)/C=C/c1cc(C)ccc1CNC(=O)OC(C)(C)C	29.5%
O=C(N/N=C/c1ccc(O)c(O)c1)C1c2ccccc2Oc2ccccc21	4.82%
Cc1ccccc1CSc1nnc(-c2ccccc2)c(=O)[nH]1	-2.29%
CCOc1ccccc1NC(=O)c1cc(S(=O)(=O)N2CCC3(CC2)OCCO3)ccc1F	-13.4%
CC(C)[C@@H](C(=O)O)N(Cc1cccc(CN([C@H](C(=O)O)C(C)C)S(C)(=O)=O)c1)S(C)(=O)=O	1.18%
CCCn1nc(Oc2nc(NC(C)C)nc(N(C)C)n2)ccc1=O	-1.37%
CN(CC(=O)Nc1ccccc1F)CC(=O)Nc1ccccc1Br	-17.7%
Oc1ccc(N=Cc2sc3ccccc3c2Cl)cc1	97.4% (active)

Compound	inhibition
CCc1ccc(NC(=O)CN2C(=O)COc3ccc(S(=O)(=O)N4CCCC4)cc32)cc1	-0.54%
CSc1ncc(C(=O)Nc2ccc(C)cc2C)c(C)n1	-3.39%
O=C(CSc1nnc(COc2ccccc2)n1Cc1ccco1)c1ccc2ccccc2c1	7.39%
CNc1ccc(SC#N)cc1	7.09%
CCOC(=O)c1ccc(NC(=O)C2CC(=O)Nc3nc4ccccc4n32)cc1 (centres undefined)	19.2%
CN(C)C(=O)c1ccc2c(c1)C1C3CCC(C3)C1C(c1ccccc1)N2 (centres undefined)	5.37%
COC(=O)[C@]12C[C@H](CC(=O)NCc3ccc(C)o3)C(=O)N(CCC3=CCCCC3)C1=C[C@H](C(C)(C)C)O[C@@H]2C	29.6% (active)
O=C(COCc1cc(-c2ccc3c(c2)OCO3)on1)N1CCN(c2cccc(Cl)c2)CC1	7.08%
O=C1NC(c2ccc(-c3ccccc3[N+](=O)[O-])o2)C(C(=O)c2ccc(Cl)cc2)C(O)(C(F)(F)F)N1 (centres undefined)	38.5% (active)
Cc1nnc(NC(=O)Cn2c(=O)sc3ccccc32)s1	-3.29%
Cn1cc(CN2CCC(C(O)CCc3ccccc3)CC2)c(-c2ccccc2F)n1 (centres undefined)	-4.04%
CCN(CC)C(=O)C1=C(C)N(Cc2ccc(F)cc2)C(=O)C(CC(=O)NCc2cccc3ccccc23)C1 (centres undefined)	1.88%
O=C(/C=C/c1cccs1)c1cc(Cl)ccc1OC(=O)N1CCOCC1	10.7%
CCOc1cc(NC(=O)CCl)c(OCC)cc1NC(C)=O	11.3%
O=C(Nc1ccc(S(=O)(=O)NCC2CCCO2)cc1)c1ccc(F)cc1 (centres undefined)	14%
CCC(C(=O)NCc1cccnc1)n1nc(C)c2sc3ccccc3c2c1=O (centres undefined)	-2%
CCN(CC)CCCC(C)n1c2nc(=O)[nH]c(=O)c-2nc2cc(Cl)ccc21 (centres undefined)	95.2% (active)
N#C/C(=C\c1ccccc1)c1n[nH]c(Cn2cncn2)n1	4.11%
Cc1ccc(NC(=S)N2CCN(c3ncccn3)CC2)cc1C	2.37%
CCOC(=O)[C@]12CCC=C1N(Cc1ccco1)C(=O)[C@H](CC(=O)NCc1cccc(C(F)(F)F)c1)C2	15.5%
CCOc1ccc(-c2cn(S(=O)(=O)c3cccc4nsnc34)nc2N)cc1	7.56%
